# According to the supplement of paper PMC8728848:
# About 410 targets per protein were measured; listed, in parts, are those with the strongest signals and a random draw of the rest.
# B1: Sialidase (Vibrio cholerae), P37060 (protein)
# chain: GAMALFDYNATGDTEFDSPAKQGWMQDNTNNGSGVLTNADGMPAWLVQGIGGRAQWTYSLSTNQHAQASSFGWRMTTEMKVLSGGMITNYYANGTQRVLPIISLDSSGNLVVEFEGQTGRTVLATGTAATEYHKFELVFLPGSNPSASFYFDGKLIRDNIQPTASKQNMIVWGNGSSNTDGVAAYRDIKFEIQGDALNGSMALFDYNATGDTEFDSPAKQGWMQDNTNNGSGVLTNADGMPAWLVQGIGGRAQWTYSLSTNQHAQASSFGWRMTTEMKVLSGGMITNYYANGTQRVLPIISLDSSGNLVVEFEGQTGRTVLATGTAATEYHKFELVFLPGSNPSASFYFDGKLIRDNIQPTASKQNMIVWGNGSSNTDGVAAYRDIKFEIQGDLQALGMALFDYNATGDTEFDSPAKQGWMQDNTNNGSGVLTNADGMPAWLVQGIGGRAQWTYSLSTNQHAQASSFGWRMTTEMKVLSGGMITNYYANGTQRVLPIISLDSSGNLVVEFEGQTGRTVLATGTAATEYHKFELVFLPGSNPSASFYFDGKLIRDNIQPTASKQNMIVWGNGSSNTDGVAAYRDIKFEIQGD
# How the values were obtained:
# Test in all cases: glycan array binding signal (z-score within array); higher = stronger binding
# Conditions in all cases: glycan notation: IUPAC condensed, linker removed
# [1] = target: Fuc(a1-2)[Gal(a1-3)]Gal(b1-4)Glc
# In short: (§1)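 Arrays were curated from the Consortium for Functional Glycomics database, 3228 in total, and kept only where the protein sequence was available. Binding is expressed as a within-array Z-score. This score was averaged across arrays of the same protein sequence at different concentrations or buffers and across linkers, and negative values can be read as non-binding.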
# Fuc(a1-3)GlcNAc = target: Fuc(a1-3)GlcNAc
# In short: as §1
# [2] = target: Fuc(a1-3)[GalNAc(b1-4)]GlcNAc
# In short: as §1
# Gal(a1-3)GalNAc = target: Gal(a1-3)GalNAc
# In short: as §1
# Gal(b1-3)GalNAc = target: Gal(b1-3)GalNAc
# In short: as §1
# [3] = target: Gal(b1-3)GalNAc(b1-4)[Neu5Ac(a2-3)]Gal(b1-4)Glc
# In short: as §1
# [4] = target: Gal(b1-3)GlcNAc(b1-3)Gal(b1-4)GlcNAc
# In short: as §1
# [5] = target: Gal(b1-3)[Fuc(a1-4)]GlcNAc
# In short: as §1
# Gal3S(b1-3)GalNAc = target: Gal3S(b1-3)GalNAc
# In short: as §1
# Gal6S(b1-4)GlcNAc = target: Gal6S(b1-4)GlcNAc
# In short: as §1
# [6] = target: GalNAc(b1-4)GlcNAc(b1-2)Man(a1-3)[GalNAc(b1-4)GlcNAc(b1-2)Man(a1-6)]Man(b1-4)GlcNAc(b1-4)GlcNAc
# In short: as §1
# GlcA(b1-6)Gal = target: GlcA(b1-6)Gal
# In short: as §1
# [7] = target: GlcNAc(a1-4)Gal(b1-4)GlcNAc(b1-3)Gal(b1-4)Glc
# In short: as §1
# [8] = target: GlcNAc(b1-2)Man(a1-3)[GlcNAc(b1-2)Man(a1-6)]Man(b1-4)GlcNAc(b1-4)[Fuc(a1-6)]GlcNAc
# In short: as §1
# [9] = target: GlcNAc(b1-3)Gal(b1-4)GlcNAc(b1-3)Gal(b1-4)GlcNAc
# In short: as §1
# [10] = target: GlcNAc(b1-4)GlcNAc(b1-4)GlcNAc(b1-4)GlcNAc(b1-4)GlcNAc
# In short: as §1
# Kdn(a2-3)Gal(b1-3)GalNAc = target: Kdn(a2-3)Gal(b1-3)GalNAc
# In short: as §1
# [11] = target: Man(a1-2)Man(a1-3)[Man(a1-2)Man(a1-6)]Man(a1-6)[Man(a1-2)Man(a1-2)Man(a1-3)]Man(b1-4)GlcNAc(b1-4)GlcNAc
# In short: as §1
# Man(a1-3)[Man(a1-6)]Man = target: Man(a1-3)[Man(a1-6)]Man
# In short: as §1
# [12] = target: Neu5Ac(a2-3)Gal(b1-3)GalNAc(b1-3)Gal(a1-4)Gal(b1-4)Glc
# In short: as §1
# [13] = target: Neu5Ac(a2-3)Gal(b1-3)[Fuc(a1-4)]GlcNAc(b1-3)Gal(b1-3)[Fuc(a1-4)]GlcNAc
# In short: as §1
# [14] = target: Neu5Ac(a2-3)Gal(b1-3)[Neu5Ac(a2-6)]GalNAc
# In short: as §1
# [15] = target: Neu5Ac(a2-3)Gal(b1-4)GlcNAc(b1-2)Man(a1-3)[Neu5Ac(a2-6)Gal(b1-4)GlcNAc(b1-2)Man(a1-6)]Man(b1-4)GlcNAc(b1-4)GlcNAc
# In short: as §1
# [16] = target: Neu5Ac(a2-3)Gal(b1-4)GlcNAc(b1-3)Gal(b1-4)GlcNAc
# In short: as §1
# [17] = target: Neu5Ac(a2-3)Gal(b1-4)GlcNAc6S
# In short: as §1
# [18] = target: Neu5Ac(a2-3)Gal(b1-4)[Fuc(a1-3)]GlcNAc(b1-6)[Neu5Ac(a2-3)Gal(b1-3)]GalNAc
# In short: as §1
# [19] = target: Neu5Ac(a2-3)Gal6S(b1-4)GlcNAc
# In short: as §1
# [20] = target: Neu5Ac(a2-6)Gal(b1-4)GlcNAc(b1-2)Man(a1-6)Man(b1-4)GlcNAc(b1-4)GlcNAc
# In short: as §1
# [21] = target: Neu5Ac(a2-8)Neu5Ac(a2-3)[GalNAc(b1-4)]Gal(b1-4)Glc
# In short: as §1
# [22] = target: Neu5Ac(a2-8)Neu5Ac(a2-8)Neu5Ac
# In short: as §1
binder,measurement,setting,value
B1,glycan array binding signal (z-score),[1],-0.115
same,glycan array binding signal (z-score),Fuc(a1-3)GlcNAc,-0.622
same,glycan array binding signal (z-score),[2],-0.6
same,glycan array binding signal (z-score),Gal(a1-3)GalNAc,-0.472
same,glycan array binding signal (z-score),Gal(b1-3)GalNAc,-0.469
same,glycan array binding signal (z-score),[3],0.396
same,glycan array binding signal (z-score),[4],-0.474
same,glycan array binding signal (z-score),[5],-0.364
same,glycan array binding signal (z-score),Gal3S(b1-3)GalNAc,-0.567
same,glycan array binding signal (z-score),Gal6S(b1-4)GlcNAc,-0.619
same,glycan array binding signal (z-score),[6],-0.622
same,glycan array binding signal (z-score),GlcA(b1-6)Gal,-0.085
same,glycan array binding signal (z-score),[7],-0.574
same,glycan array binding signal (z-score),[8],-0.267
same,glycan array binding signal (z-score),[9],0.631
same,glycan array binding signal (z-score),[10],-0.605
same,glycan array binding signal (z-score),Kdn(a2-3)Gal(b1-3)GalNAc,-0.286
same,glycan array binding signal (z-score),[11],0.193
same,glycan array binding signal (z-score),Man(a1-3)[Man(a1-6)]Man,-0.644
same,glycan array binding signal (z-score),[12],-0.275
same,glycan array binding signal (z-score),[13],5.53
same,glycan array binding signal (z-score),[14],2.8
same,glycan array binding signal (z-score),[15],6.62
same,glycan array binding signal (z-score),[16],4.64
same,glycan array binding signal (z-score),[17],2.73
same,glycan array binding signal (z-score),[18],0.955
same,glycan array binding signal (z-score),[19],6.38
same,glycan array binding signal (z-score),[20],1.84
same,glycan array binding signal (z-score),[21],-0.257
same,glycan array binding signal (z-score),[22],0.113
